# Screening data from PubChem.
# This is a sample that favours compounds with a hit; in the whole collection about 6.7% have one here.
# C diff growth = C. difficile growth inhibition. Clostridium difficile clinical isolate growth, OD600, 24 h; hits give low values. growth activity, negative = inhibition, % at 16 µg/mL (by protocol). 0.25% of 86,000 active;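 active means mean growth activity at or below -80% and every replicate also at or below -80%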;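 further: 0% = DMSO wells and -100% = levofloxacin 16 µg/mL wells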
# Pf Dd2 inh = inhibitors of Plasmodium falciparum Dd2 growth; P. falciparum Dd2 growth, SYBR Green, 72 h; hits give low values; activity change, % at 10 µM; 2.3% of 94,000 active; AID 1159554; in the data active means activity change below about -80%
# T cruzi growth = inhibitors of T. cruzi proliferation | T. cruzi beta-gal in NIH3T3, GalScreen luminescence, 90 h | inhibition, % at 8.34 µM | 5.9% of 77,000 active;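 active means mean inhibition above about 93%, with at least 55% of replicates each passing it, limit read from the data, passing the limit was not always enough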
# The depositor's hits bear a star; / = no result given; ! = a repeat was not active.
SMILES,C diff growth,Pf Dd2 inh,T cruzi growth
COc1ccccc1S(=O)(=O)N[C@H]1CC[C@@H](CCn2cc(C3CCCC3)nn2)O[C@@H]1CO,13.7,-92.7*,/
C[C@@H]1CCCCO[C@H](CN(C)C(=O)Nc2ccc3c(c2)OCO3)[C@@H](C)CN([C@@H](C)CO)C(=O)c2cc(NC(=O)Cc3ccccc3)ccc2O1,4.1,-65.7,54.2
CCCNC(=O)C[C@@H]1CC[C@H]2[C@@H](COC[C@@H](O)CN2C(=O)Nc2ccc(Cl)c(Cl)c2)O1,-102.8*!,-7.5,-17.2
COc1ccc(S(=O)(=O)N(C)C[C@@H]2OCCCC[C@@H](C)Oc3ccc(NC(=O)c4ccccc4)cc3C(=O)N([C@H](C)CO)C[C@H]2C)cc1,14.9,-84.6*,87.0
O=C(C1CC1)N1C[C@@H]2N[C@H](C1)C2c1ccc(-c2cccc(F)c2)cc1 (stereo partly drawn),0.9,-81.4*!,/
C[C@@H]1CN([C@@H](C)CO)S(=O)(=O)c2ccc(C#CC3(O)CCCC3)cc2O[C@H]1CN(C)C(=O)c1ccccc1,-9.3,-86.1*,51.5
C[C@@H]1CCCCO[C@@H](CN(C)Cc2ccccc2)[C@H](C)CN([C@@H](C)CO)C(=O)c2cc(NC(=O)c3ccncc3)ccc2O1,-3.6,4.3,69.7
COc1ccc(NC(=O)Nc2cccc3c2O[C@H](CN(C)C(=O)Nc2c(C)noc2C)[C@@H](C)CN([C@@H](C)CO)C3=O)cc1,1.2,21.2,77.4
C[C@H](CO)N1C[C@H](C)[C@@H](CN(C)S(=O)(=O)c2cccc(C#N)c2)OCc2ccccc2-c2c(n(C)c3ccccc23)C1=O,0.0,4.5,62.6
CC(C)C#Cc1ccc2c(c1)O[C@H](CN(C)C(=O)c1ccncc1)[C@H](C)CN([C@H](C)CO)S2(=O)=O,-1.7,26.4,39.5
N#C[C@H]1[C@H](c2ccc(C3=CCCCC3)cc2)[C@@H](CO)N1C(=O)c1ccccn1,3.3,-12.0,51.8
CC(C)COC(=O)N(C)C[C@H]1OCc2ccccc2-c2c(n(C)c3ccccc23)C(=O)N([C@@H](C)CO)C[C@@H]1C,3.3,-44.5,51.5
CC=Cc1ccc2n(c1=O)C[C@@H]1[C@@H](CO)[C@H](C(=O)N3CCOCC3)[C@H]2N1CC1CC1 (mixture of isomers),-4.9,12.6,-3.6
C[C@@H]1CN([C@@H](C)CO)S(=O)(=O)c2ccc(C#Cc3ccccc3)cc2O[C@H]1CN(C)C(=O)Cc1ccccn1,-18.9,-84.5*,71.8
C[C@H](CO)N1C[C@H](C)[C@@H](CN(C)Cc2ccc(Cl)c(Cl)c2)OCCCC[C@H](C)Oc2ccc(NC(=O)CCC(F)(F)F)cc2C1=O,7.8,2.3,79.9
COc1ccc(S(=O)(=O)Nc2ccc3c(c2)C(=O)N([C@@H](C)CO)C[C@@H](C)[C@H](CN(C)C(=O)NC2CCCCC2)OCCCC[C@H](C)O3)cc1,3.6,-41.8,17.0
CCCNC(=O)[C@@H]1[C@@H](CO)[C@@H]2Cn3c(ccc(-c4ccncc4)c3=O)[C@H]1N2Cc1ccccc1F,-0.7,/,11.0
C[C@@H]1CN([C@@H](C)CO)C(=O)c2c(c3ccccc3n2C)-c2ccccc2CO[C@H]1CN(C)Cc1ccc(F)cc1,51.4,-50.3,/
C[C@@H]1CN([C@@H](C)CO)C(=O)Cc2cc(NC(=O)Cc3cn(C)c4ccccc34)ccc2O[C@@H]1CN(C)Cc1ccccc1,-8.3,-27.7,94.8
C[C@@H]1CN([C@@H](C)CO)C(=O)c2cc(NC(=O)c3ccccc3)ccc2O[C@@H](C)CCCCO[C@H]1CN(C)C(=O)Nc1cccc2ccccc12,0.0,-81.4*,78.9
Cc1ccccc1S(=O)(=O)N1[C@H](CO)[C@@H](c2ccc(C#CC3CC3)cc2)[C@@H]1C#N,4.7,-86.9*,88.6
COc1cccc(S(=O)(=O)N2CCC3(CC2)CN[C@H](CO)c2[nH]c4cc(OC)ccc4c23)c1,-3.4,-87.8*,/
C[C@@H]1CCCCO[C@H](CN(C)C(=O)Nc2cccc3ccccc23)[C@@H](C)CN([C@@H](C)CO)C(=O)c2cc(N(C)C)ccc2O1,-0.3,-82.5*,56.2
C[C@H]1CCCCO[C@@H](CN(C)Cc2ccccc2)[C@@H](C)CN([C@@H](C)CO)C(=O)c2cc(NC(=O)c3ccccc3)ccc2O1,7.1,-75.1,62.3
COc1ccc2c3c([nH]c2c1)[C@@H](CO)NCC31CCN(S(=O)(=O)c2cccs2)CC1,-4.1,-48.6,/
SMILES,C diff growth,Pf Dd2 inh,T cruzi growth
CN(C)CC#Cc1cccc(-c2nc(C(=O)O)cc3c2[C@H](CCO)N(S(=O)C(C)(C)C)C3)c1 (stereo partly drawn),/,36.1,-11.6
CCc1cnc(N2[C@H](C#N)[C@H](c3ccccc3)[C@@H]2CO)s1,1.1,21.9,-5.8
Cc1ccc(S(=O)(=O)Nc2ccc3c(c2)C(=O)N([C@H](C)CO)C[C@@H](C)[C@H](CN(C)S(=O)(=O)c2ccc(F)cc2)OCCCC[C@H](C)O3)cc1,-19.8,-11.7,/
O=C(c1ccccc1)N1CC[C@@H]2[C@@H](CO)Nc3ccc(C#Cc4cccnc4)cc3[C@@H]21,-4.5,-3.6,41.4
CCCNC(=O)N(C)C[C@H]1Oc2ncc(C#CC3CC3)cc2C(=O)N([C@H](C)CO)C[C@@H]1C,/,36.9,19.9
C[C@H]1CN([C@@H](C)CO)S(=O)(=O)c2ccc(C#Cc3ccncc3)cc2O[C@@H]1CN(C)C,5.0,-63.3,-5.5
CCC(=O)N1[C@H](CO)[C@H](c2ccc(C3=CCCCC3)cc2)[C@H]1CNCC1CCC1,9.8,-85.2*,/
C/C=C/c1ccc2c(c1)O[C@H](CN(C)C(=O)c1ccc3c(c1)OCO3)[C@H](C)CN([C@@H](C)CO)S2(=O)=O,-4.1,-9.2,77.0
CC(=O)N1CC[C@@H]2[C@H](CO)Nc3ccc(-c4cccc(F)c4)cc3[C@@H]21,-6.3,24.5,66.1
CCC(=O)NC[C@@H]1[C@@H](c2ccc(C3=CCCCC3)cc2)[C@@H](CO)N1CC1CC1,12.2,-65.1,/
O=C(C[C@H]1C=C[C@H](NC(=O)Nc2ccc(F)cc2)[C@@H](CO)O1)NCCN1CCCC1,/,23.7,-10.3
COc1ccc2c3c(n(C)c2c1)[C@@H](CO)N(Cc1ccccc1OC)CC31CCN(C(=O)C2CC2)CC1,5.8,-83.4*,/
COC(=O)[C@H]1[C@H](CO)[C@H]2Cn3c(ccc(-c4ccc(F)cc4)c3=O)[C@H]2N1C(=O)C1CCC1,-9.5,/,58.9
C[C@H]1CN([C@@H](C)CO)S(=O)(=O)c2ccc(-c3ccccc3)cc2O[C@H]1CN(C)C(=O)Nc1ccccc1F,/,-81.5*,44.9
CCCC#Cc1cnc2c(c1)C(=O)N([C@H](C)CO)C[C@H](C)[C@@H](CN(C)Cc1ccncc1)O2,4.1,-10.2,54.6
C[C@@H]1CN([C@@H](C)CO)C(=O)Cc2cc(NC(=O)Nc3ccc(C(F)(F)F)cc3)ccc2O[C@@H]1CN(C)C(=O)Nc1ccc2c(c1)OCO2,-8.4,-64.3,13.4
COc1ccc(CN2CC3(C2)CN(Cc2ccc4c(c2)OCO4)[C@H](CO)c2[nH]c4cc(OC)ccc4c23)cc1,-0.1,-86.9*,/
